Assay outcomes as filed in PubChem.
Shown are actives, neighbours in structure and some others; about 2.3% of the full set was active somewhere.
Nrf2 block: Nrf2 qHTS screen for inhibitors; A549 ARE-Fluc reporter, luciferase luminescence, 18-24 h; Potency, µM (doses to about 46 µM), hits mostly inhibitors; hit rate 2.1% among 360,000; further: nearly all actives have a fitted effect of over 60% in size
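Cells were seeded and rested 2 h, then exposed to compounds for 18-24 h. CellTiter-Fluor was read first as a viability measure. BugLite was added 15 min before the final luminescent read of ARE-luciferase activity in A549 cells.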
A549 tox: Nrf2 qHTS screen for inhibitors: counterscreen for cytotoxicity; A549 ARE-Fluc cells, CellTiter-Fluor viability, 18-24 h; AID 504648, 2011; Potency, µM (titrated, usually from 46 µM), actives largely listed as inhibitors; hit rate 0.16% among 390,000
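Cytotoxicity counterscreen: CellTiter-Fluor fluorescence was measured in A549 ARE_Fluc cells after 18-24 h of compound exposure in a concentration series. The subsequent BugLite luminescent read reports ARE-luciferase activity.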
Rango complex inh: qHTS Assay for Inhibitors of Rango (Ran-regulated importin-beta cargo) - Importin beta complex formation; Importin subunit beta-1 (Homo sapiens), Q14974; Rango CFP/YFP FRET sensor + importin beta, 45 min; Potency, µM (titrated, usually from 92.2 µM); hit rate 0.031% among 340,000; AID 540263, 2011; calls by dose curve; further: nearly all actives have a fitted effect of over 15% in size
Target sequence (Q14974 whole entry, looked up): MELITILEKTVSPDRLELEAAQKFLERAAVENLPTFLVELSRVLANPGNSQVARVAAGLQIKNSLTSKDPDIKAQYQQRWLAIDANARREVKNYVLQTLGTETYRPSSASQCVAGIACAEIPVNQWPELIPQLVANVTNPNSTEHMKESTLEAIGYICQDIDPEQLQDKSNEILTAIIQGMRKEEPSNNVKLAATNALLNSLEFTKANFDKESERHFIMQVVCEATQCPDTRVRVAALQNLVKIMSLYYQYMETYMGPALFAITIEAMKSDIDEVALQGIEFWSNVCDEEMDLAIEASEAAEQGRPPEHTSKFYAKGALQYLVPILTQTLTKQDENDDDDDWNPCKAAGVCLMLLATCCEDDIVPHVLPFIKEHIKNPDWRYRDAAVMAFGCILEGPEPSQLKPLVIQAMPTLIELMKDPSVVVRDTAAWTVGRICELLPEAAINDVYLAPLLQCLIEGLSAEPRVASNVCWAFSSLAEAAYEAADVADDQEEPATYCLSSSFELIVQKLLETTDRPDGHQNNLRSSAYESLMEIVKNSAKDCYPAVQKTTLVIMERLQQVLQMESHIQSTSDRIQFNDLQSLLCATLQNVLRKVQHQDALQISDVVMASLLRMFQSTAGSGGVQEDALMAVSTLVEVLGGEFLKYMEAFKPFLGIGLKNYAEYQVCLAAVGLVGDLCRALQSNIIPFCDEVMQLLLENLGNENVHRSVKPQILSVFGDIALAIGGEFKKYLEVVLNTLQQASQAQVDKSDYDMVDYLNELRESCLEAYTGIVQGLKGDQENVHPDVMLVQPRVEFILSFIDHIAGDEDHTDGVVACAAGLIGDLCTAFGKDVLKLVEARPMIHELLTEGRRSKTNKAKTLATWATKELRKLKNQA
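Inhibition scored from the CFP 486 nm/YFP 530 nm FRET ratio 45 min after adding 0.125 microM importin beta to 50 nM Rango biosensor preincubated 5 min with compound (room temperature, PBS with DTT, Tween-20, BSA). No-importin wells as positive control.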
Nrf2 activator: qHTS of Nrf2 Activators; hit rate 0.31% among 410,000; Potency, µM (top dose mostly 46.1 µM), usual class: activators; AREc32 ARE-luciferase reporter (MCF7-derived line), luminescence, 24 h; further: nearly all actives have a fitted effect of over 65% in size
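For detection, Steady-Glo was added and plates sat 30 min at RT; before that, AREc32_Fluc cells grown overnight in OPTI-MEM/5% FBS had been treated with 23 nL compound for 24 hr at 37 deg C.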
Rango dissoc inh: qHTS Assay for Inhibitors of RanGTP induced Rango (Ran-regulated importin-beta cargo) - Importin beta complex dissociation | AID 540253, 2011 | Biochemical FRET Rango-importin beta, RanGTP-induced dissociation | hit rate 0.071% among 340,000 | Potency, µM (top dose mostly 46.1 µM) | Snurportin-1 (Homo sapiens) + GTP-binding nuclear protein Ran (Homo sapiens) + Importin …; calls by dose curve; further: nearly all actives have a fitted effect of over 45% in size
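FRET read at 45 min, room temperature: inhibitors block the CFP/YFP signal rise when RanGTP (0.6 uM Ran, 2 mM GTP, 0.2 uM RCC1) frees Rango (0.1 uM) from importin beta (0.25 uM). Pre-read after 5 min compound exposure flags interference.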
Of the large screens only hits and unclear results are named; the others gave an inactive call. Unless noted, the call rests on the fitted dose curve; in most records, active means well fitted curve in the direction sought with a large enough effect; inconclusive means small, poorly fitted or top-dose-only effect, or another doubt; inactive means no such curve, though single readings can be large; an effect the other way counts as inactive or inconclusive.

COc1ccc(C(=O)/C=C/c2ccc(OC)c(Cn3nnc4ccccc43)c2)cc1	Nrf2 block 21µM, A549 tox inconclusive
CCC[n+]1c2ccccc2cc2ccccc21	Rango complex inh inconclusive, Rango dissoc inh inconclusive
Cc1ccc(NC(=O)NCc2c(-n3cccc3)sc3c2CCCC3)c(Cl)c1	none (no result: Rango complex inh, Rango dissoc inh)
CCOC(=O)C1=C(c2ccccc2)NC(SCC(=O)Nc2ccccc2C)=C(C#N)C1c1ccco1 (centres undefined)	Nrf2 block inconclusive (no result: A549 tox)
Cn1c(CN2CCCCC2)nc2cc(NC(=O)c3ccccc3Cl)ccc21	none
O=C1CCCc2cc(S(=O)(=O)NCC3CCC(C(=O)Nc4ccc(Cl)cc4)CC3)ccc2N1 (centres undefined)	none (no result: Nrf2 block, Rango complex inh, Rango dissoc inh)
Cc1sc2ncnc(SCC(=O)c3cccs3)c2c1C	Nrf2 block inconclusive, Rango complex inh inconclusive, Nrf2 activator 14µM
CCOc1ccc(NC(=O)Cn2c(=O)n(-c3cccc(OC)c3)c(=O)c3c4c(sc32)CCCC4)cc1	none (no result: Rango complex inh, Rango dissoc inh)
Cn1nc(CC(=O)NC2CCCCCC2)c2ccccc2c1=O	Nrf2 block 18.4µM
O=C(OCC(=O)N1N=C(c2ccc(Cl)cc2)CC1c1ccco1)c1cccnc1 (centres undefined)	Nrf2 block inconclusive, Rango complex inh inconclusive, Nrf2 activator 20µM
CCC(C)NC(=O)C1CCC(CNS(=O)(=O)c2ccc3c(c2)CC(C)N3C(C)=O)CC1 (centres undefined)	none
CN(C(=O)c1coc(=O)c2ccccc12)c1ccc(F)cc1	Nrf2 block 23µM
CCOc1ccc(CC(=O)NCCc2sc3nc(-c4ccc(F)cc4)nn3c2C)cc1	none (no result: Nrf2 block, Rango complex inh, Rango dissoc inh)
CC1(C)CC(=O)C2=C(C1)NC(Nc1nc3ccccc3o1)=NC2c1cccc(O)c1 (centres undefined)	Nrf2 block 21µM, A549 tox inconclusive (no result: Rango complex inh, Nrf2 activator, Rango dissoc inh)
O=C1NC2c3c(I)sc(I)c3C(=O)C2O1 (centres undefined)	Nrf2 block inconclusive, Nrf2 activator 11µM
CCCCC(=O)Nc1ccc(N2CCN(C(=O)c3ccco3)CC2)cc1	none
O=C(Nc1nc(-c2cccs2)c(C(=O)C(F)(F)F)s1)c1ccccc1	Nrf2 block 21µM, Rango complex inh inconclusive, Rango dissoc inh inconclusive
CCN(CC(=O)NCc1cccs1)CC(=O)Nc1ccccc1C	none
O=C(O)Cc1cc(F)c(S(=O)(=O)N2CCN(S(=O)(=O)c3ccc4c(c3)OCCO4)CC2)cc1F	none (no result: Rango complex inh, Nrf2 activator, Rango dissoc inh)
O=S(=O)(c1ccccc1)N1N=C(c2cccs2)CC1c1ccc(F)cc1 (centres undefined)	Nrf2 block inconclusive
CCOc1ccc(NC(=O)c2cnn3c2NC(c2ccccc2)=CC3c2cccc(OC)c2OC)cc1 (centres undefined)	none (no result: Rango complex inh, Rango dissoc inh)
Nc1c(C(=O)Nc2ccccc2Br)sc2nc(-c3cccs3)ccc12	Nrf2 activator inconclusive (no result: Rango complex inh, Rango dissoc inh)
O=C(Nc1cccc(Cl)c1)c1cccc(Oc2ccc([N+](=O)[O-])cc2Cl)c1	Nrf2 block 21µM
O=C(NCc1ccccn1)c1ccc(COc2ccc(Cl)cc2)o1	Nrf2 block 23.1µM
c1ccc(-c2nnc(-c3ccccc3)o2)cc1	Nrf2 activator 4.5µM (no result: Nrf2 block)
Cc1ccc(NC(=O)c2ccc(F)c(S(=O)(=O)N3CCOCC3)c2)cc1F	Nrf2 block 13µM
CC(C)(C)c1ccc2c(c1)OC(C(=O)N/N=C\c1ccc[nH]1)CO2 (centres undefined)	Nrf2 block 5.8µM, A549 tox 8.2µM
COc1ccc(Cc2nc3ccccc3n2Cc2ccccc2F)cc1	Nrf2 block 18µM (no result: Rango complex inh, Rango dissoc inh)
CC(=O)N1c2ccc(S(=O)(=O)NCC3CCC(C(=O)Nc4cc(C)ccn4)CC3)cc2CC1C (centres undefined)	Nrf2 block 23.1µM, A549 tox inconclusive
CN(C)c1ccc(C#Cc2ccc3cc(CCO)oc(=O)c3c2)cc1	Rango complex inh inconclusive, Rango dissoc inh inconclusive
CC1CCN(C(=O)C2CCN(C(=O)c3cc4sccc4n3Cc3ccc(F)cc3)CC2)CC1	none
O=C(Nc1cc(C(F)(F)F)ccc1Cl)[C@H](O)CCc1ccccc1	Nrf2 block 26µM, A549 tox inconclusive (no result: Rango complex inh, Nrf2 activator, Rango dissoc inh)
CCCCn1c(SCC(=O)Nc2cc(C(F)(F)F)cc(C(F)(F)F)c2)nnc1C(CC)N(C)C (centres undefined)	Nrf2 block 13µM, A549 tox inconclusive, Rango complex inh inconclusive
CC(C)n1c(NCCc2ccccc2)nc2c1c(=O)n(C)c(=O)n2C	Nrf2 block 13µM
Cn1c(=O)c2c(nc(NCCc3ccccc3)n2Cc2ccc(Cl)cc2)n(C)c1=O	Nrf2 block inconclusive (no result: Rango complex inh, Rango dissoc inh)
O=C(c1ccc2nsnc2c1)N1CCN(c2ccc([N+](=O)[O-])cc2)CC1	Nrf2 block 23µM
O=C(CCl)N1N=C(c2ccco2)CC1c1ccco1 (centres undefined)	Rango complex inh inconclusive, Nrf2 activator 15.8µM
CCc1nc(N2CCN(C(C)=O)CC2)c2c3c(sc2n1)CC(C(C)(C)C)CC3 (centres undefined)	Nrf2 block 18µM
COc1ccccc1C(=O)Nc1cccc(Oc2c(F)c(F)c(F)c(F)c2F)c1	none
CCOC(=O)C1=C(CSCc2ccccc2)NC(=O)NC1c1cc(C)ccc1C (centres undefined)	Nrf2 block 18µM, A549 tox inconclusive
COc1ccc(NS(=O)(=O)c2ccc(NC(=O)c3ccc(Br)cc3)cc2)nn1	Nrf2 block 21µM
Cc1cc2c(s1)c1cnn(Cc3ccc(OC(F)F)cc3)c(=O)c1n2C	none (no result: Rango complex inh, Nrf2 activator, Rango dissoc inh)
Cc1ccc(C(=O)COC(=O)CN2C(=O)C3C4CCC(C4)C3C2=O)cc1C (centres undefined)	none
O=C(NC(NC(=O)c1ccccc1)c1cccc([N+](=O)[O-])c1)c1ccccc1	none
CC1CC2C3CCC4=CC(=O)C=CC4(C)[C@@]3(Cl)C(O)CC2(C)C1(O)C(=O)CO (some centres undefined)	Nrf2 block inconclusive
Cc1ccc(NC(=O)COc2coc(CN3CCc4ccccc4C3)cc2=O)c(C)c1	none
O=C(Nc1ccccc1C(=O)NCCc1ccccc1)c1ccco1	Nrf2 activator 2.8µM (no result: Nrf2 block)
CCOC(=O)Nc1cccc(OCC(=O)Nc2ccc(OC)cc2OC)c1	Nrf2 block 15µM, A549 tox inconclusive
Cn1cnnc1Sc1ccc(/C=C/C(=O)c2ccc(O)cc2)cc1[N+](=O)[O-]	Nrf2 block 18µM, A549 tox inconclusive, Nrf2 activator inconclusive
